# Laboratory results: publication PMC8384837, “Expanding the binding specificity for RNA recognition by a PUF domain”
# Where a chain is given by its changes, count along the chain named.
# Key:
# Test in all cases: yeast three-hybrid, YBZ-1, SC-Leu-His + 0.5 mM 3-AT, 4 days
# Conditions in all cases: tags: N-Gal4 AD-HA kept; label: inside an RPR1-promoter hybrid RNA with tandem MS2 sites; ssRNA
# [1] = target: T1, PUM1 PUF domain R6-CFE (Homo sapiens, UniProt Q14671 828-1176, N1043C;Y1044F;Q1047E)
# T1 sequence: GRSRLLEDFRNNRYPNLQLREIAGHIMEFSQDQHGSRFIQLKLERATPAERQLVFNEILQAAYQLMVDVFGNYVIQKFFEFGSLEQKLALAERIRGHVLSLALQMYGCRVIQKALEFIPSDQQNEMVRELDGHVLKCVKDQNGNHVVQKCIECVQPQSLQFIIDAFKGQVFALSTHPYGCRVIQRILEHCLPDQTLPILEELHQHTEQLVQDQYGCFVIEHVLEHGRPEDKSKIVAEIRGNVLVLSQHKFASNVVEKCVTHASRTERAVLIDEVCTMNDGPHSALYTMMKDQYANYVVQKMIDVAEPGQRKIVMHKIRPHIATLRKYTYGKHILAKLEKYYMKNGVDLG
# How it was run: (§1)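 Each repeat of the Pumilio-1 PUF domain was randomized at its three base-contacting residues, and these libraries were co-expressed from a centromeric plasmid with matching RNA elements in strain YBZ-1. After four days on SC-Leu (input) or SC-Leu-His + 0.5 mM 3-AT (selection), the repeat regions were PCR-amplified and Illumina-sequenced. The interaction score compares variant frequency between input and selection as a log change, computed in log2 with a pseudocount of 1 for absent variants.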
# [2] = target: PUM1 PUF domain R4-SRV (Homo sapiens, UniProt Q14671 828-1176, N971S;H972R;Q975V)
# How it was run: as §1
# [3] = target: PUM1 PUF domain R4-FGA (Homo sapiens, UniProt Q14671 828-1176, N971F;H972G;Q975A)
# How it was run: as §1
# [4] = target: PUM1 PUF domain R7-KPM (Homo sapiens, UniProt Q14671 828-1176, S1079K;N1080P;E1083M)
# How it was run: as §1
# [5] = target: PUM1 PUF domain R5-GPR (Homo sapiens, UniProt Q14671 828-1176, C1007G;R1008P;Q1011R)
# How it was run: as §1
# [6] = target: PUM1 PUF domain R5-RGR (Homo sapiens, UniProt Q14671 828-1176, C1007R;R1008G;Q1011R)
# How it was run: as §1
# [7] = target: PUM1 PUF domain R1-RLE (Homo sapiens, UniProt Q14671 828-1176, S863R;R864L;Q867E)
# How it was run: as §1
# [8] = target: PUM1 PUF domain R1-QRS (Homo sapiens, UniProt Q14671 828-1176, S863Q;Q867S)
# How it was run: as §1
# [9] = target: PUM1 PUF domain R3-FRG (Homo sapiens, UniProt Q14671 828-1176, C935F;Q939G)
# How it was run: as §1
# [10] = target: PUM1 PUF domain R3-IRV (Homo sapiens, UniProt Q14671 828-1176, C935I;Q939V)
# How it was run: as §1
# [11] = target: PUM1 PUF domain R5-ERG (Homo sapiens, UniProt Q14671 828-1176, C1007E;Q1011G)
# How it was run: as §1
# [12] = target: PUM1 PUF domain R5-KSQ (Homo sapiens, UniProt Q14671 828-1176, C1007K;R1008S)
# How it was run: as §1
# [13] = target: PUM1 PUF domain R5-LHV (Homo sapiens, UniProt Q14671 828-1176, C1007L;R1008H;Q1011V)
# How it was run: as §1
# [14] = target: PUM1 PUF domain R3-YWT (Homo sapiens, UniProt Q14671 828-1176, C935Y;R936W;Q939T)
# How it was run: as §1
# [15] = target: PUM1 PUF domain R5-DRL (Homo sapiens, UniProt Q14671 828-1176, C1007D;Q1011L)
# How it was run: as §1
# [16] = target: PUM1 PUF domain R5-SKQ (Homo sapiens, UniProt Q14671 828-1176, C1007S;R1008K)
# How it was run: as §1
# [17] = target: PUM1 PUF domain R5-KYK (Homo sapiens, UniProt Q14671 828-1176, C1007K;R1008Y;Q1011K)
# How it was run: as §1
# [18] = target: PUM1 PUF domain R8-HYC (Homo sapiens, UniProt Q14671 828-1176, N1122H;Q1126C)
# How it was run: as §1
# [19] = target: PUM1 PUF domain R5-PRC (Homo sapiens, UniProt Q14671 828-1176, C1007P;Q1011C)
# How it was run: as §1
# [20] = target: T2, PUM1 PUF domain R6-AFQ (Homo sapiens, UniProt Q14671 828-1176, N1043A;Y1044F)
# T2 sequence: T1 sequence with C216A, E220Q
# How it was run: as §1
# Sequence of PUM1 PUF domain R5-ERG (Q14671 828-1176 C1007E/Q1011G): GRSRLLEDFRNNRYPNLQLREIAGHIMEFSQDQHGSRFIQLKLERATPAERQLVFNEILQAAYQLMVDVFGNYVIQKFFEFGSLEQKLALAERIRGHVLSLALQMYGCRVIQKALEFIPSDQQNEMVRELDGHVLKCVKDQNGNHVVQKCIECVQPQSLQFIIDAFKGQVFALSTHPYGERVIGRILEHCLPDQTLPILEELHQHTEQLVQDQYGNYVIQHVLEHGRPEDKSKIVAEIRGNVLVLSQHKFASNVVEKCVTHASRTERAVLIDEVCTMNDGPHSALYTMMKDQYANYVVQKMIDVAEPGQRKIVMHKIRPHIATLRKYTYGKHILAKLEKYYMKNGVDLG
# Sequence of PUM1 PUF domain R5-DRL (Q14671 828-1176 C1007D/Q1011L): as the sequence (Q14671 828-1176 C1007E/Q1011G) above, with E180D, G184L counted along it
# Sequence of PUM1 PUF domain R1-RLE (Q14671 828-1176 S863R/R864L/Q867E): as the sequence (Q14671 828-1176 C1007E/Q1011G) above, with S36R, R37L, Q40E, E180C, G184Q counted along it
# Sequence of PUM1 PUF domain R5-GPR (Q14671 828-1176 C1007G/R1008P/Q1011R): as the sequence (Q14671 828-1176 C1007E/Q1011G) above, with E180G, R181P, G184R counted along it
# Sequence of PUM1 PUF domain R8-HYC (Q14671 828-1176 N1122H/Q1126C): as the sequence (Q14671 828-1176 C1007E/Q1011G) above, with E180C, G184Q, N295H, Q299C counted along it
# Sequence of PUM1 PUF domain R7-KPM (Q14671 828-1176 S1079K/N1080P/E1083M): as the sequence (Q14671 828-1176 C1007E/Q1011G) above, with E180C, G184Q, S252K, N253P, E256M counted along it
# Sequence of PUM1 PUF domain R5-KSQ (Q14671 828-1176 C1007K/R1008S): as the sequence (Q14671 828-1176 C1007E/Q1011G) above, with E180K, R181S, G184Q counted along it
# Sequence of PUM1 PUF domain R3-YWT (Q14671 828-1176 C935Y/R936W/Q939T): as the sequence (Q14671 828-1176 C1007E/Q1011G) above, with C108Y, R109W, Q112T, E180C, G184Q counted along it
# Sequence of PUM1 PUF domain R5-KYK (Q14671 828-1176 C1007K/R1008Y/Q1011K): as the sequence (Q14671 828-1176 C1007E/Q1011G) above, with E180K, R181Y, G184K counted along it
# Sequence of PUM1 PUF domain R5-SKQ (Q14671 828-1176 C1007S/R1008K): as the sequence (Q14671 828-1176 C1007E/Q1011G) above, with E180S, R181K, G184Q counted along it
sequence,measurement,setting,value
GGCUAGAACUAGUGGAUCCCCCGGCGCCCGGCGGCUCGAGCCCGGGUAAGUGAAAAUAGUCUGCAUGCCGCCGGGCGCCAUGCCUGCAGGUCGACUCUAGAAAACAUG,binding signal,[1],6.12 log2 enrichment (interaction score)
GGCUAGAACUAGUGGAUCCCCCGGCGCCCGGCGGCUCGAGCCCGGGUAAGUGUAUAUAGUCUGCAUGCCGCCGGGCGCCAUGCCUGCAGGUCGACUCUAGAAAACAUG,binding signal,[2],1.19 log2 enrichment (interaction score)
same,binding signal,[3],2.95 log2 enrichment (interaction score)
GGCUAGAACUAGUGGAUCCCCCGGCGCCCGGCGGCUCGAGCCCGGGUAAGUCUAAAUAGUCUGCAUGCCGCCGGGCGCCAUGCCUGCAGGUCGACUCUAGAAAACAUG,binding signal,[4],3.19 log2 enrichment (interaction score)
GGCUAGAACUAGUGGAUCCCCCGGCGCCCGGCGGCUCGAGCCCGGGUAAGUGUUAAUAGUCUGCAUGCCGCCGGGCGCCAUGCCUGCAGGUCGACUCUAGAAAACAUG,binding signal,[5],2.39 log2 enrichment (interaction score)
same,binding signal,[6],3.07 log2 enrichment (interaction score)
GGCUAGAACUAGUGGAUCCCCCGGCGCCCGGCGGCUCGAGCCCGGGUAAGUGGAAAUAGUCUGCAUGCCGCCGGGCGCCAUGCCUGCAGGUCGACUCUAGAAAACAUG,binding signal,[1],2.88 log2 enrichment (interaction score)
GGCUAGAACUAGUGGAUCCCCCGGCGCCCGGCGGCUCGAGCCCGGGUAAGUGUAAAUUGUCUGCAUGCCGCCGGGCGCCAUGCCUGCAGGUCGACUCUAGAAAACAUG,binding signal,[7],2.88 log2 enrichment (interaction score)
same,binding signal,[8],2.7 log2 enrichment (interaction score)
GGCUAGAACUAGUGGAUCCCCCGGCGCCCGGCGGCUCGAGCCCGGGUAAGUGUAAGUAGUCUGCAUGCCGCCGGGCGCCAUGCCUGCAGGUCGACUCUAGAAAACAUG,binding signal,[9],5.59 log2 enrichment (interaction score)
same,binding signal,[10],1.69 log2 enrichment (interaction score)
GGCUAGAACUAGUGGAUCCCCCGGCGCCCGGCGGCUCGAGCCCGGGUAAGUGUACAUAGUCUGCAUGCCGCCGGGCGCCAUGCCUGCAGGUCGACUCUAGAAAACAUG,binding signal,[2],0.98 log2 enrichment (interaction score)
same,binding signal,[3],3.23 log2 enrichment (interaction score)
GGCUAGAACUAGUGGAUCCCCCGGCGCCCGGCGGCUCGAGCCCGGGUAAGUGUCAAUAGUCUGCAUGCCGCCGGGCGCCAUGCCUGCAGGUCGACUCUAGAAAACAUG,binding signal,[5],4.4 log2 enrichment (interaction score)
same,binding signal,[11],2.14 log2 enrichment (interaction score)
same,binding signal,[12],5.03 log2 enrichment (interaction score)
same,binding signal,[13],1.43 log2 enrichment (interaction score)
same,binding signal,[6],3.52 log2 enrichment (interaction score)
GGCUAGAACUAGUGGAUCCCCCGGCGCCCGGCGGCUCGAGCCCGGGUAAGUGUAAUUAGUCUGCAUGCCGCCGGGCGCCAUGCCUGCAGGUCGACUCUAGAAAACAUG,binding signal,[14],2.71 log2 enrichment (interaction score)
GGCUAGAACUAGUGGAUCCCCCGGCGCCCGGCGGCUCGAGCCCGGGUAAGUGUGAAUAGUCUGCAUGCCGCCGGGCGCCAUGCCUGCAGGUCGACUCUAGAAAACAUG,binding signal,[15],1.6 log2 enrichment (interaction score)
same,binding signal,[16],2.39 log2 enrichment (interaction score)
same,binding signal,[11],1.54 log2 enrichment (interaction score)
GGCUAGAACUAGUGGAUCCCCCGGCGCCCGGCGGCUCGAGCCCGGGUAAGUGUAAAUAGUCUGCAUGCCGCCGGGCGCCAUGCCUGCAGGUCGACUCUAGAAAACAUG,binding signal,[15],2.34 log2 enrichment (interaction score)
same,binding signal,[17],2.74 log2 enrichment (interaction score)
same,binding signal,[18],3.69 log2 enrichment (interaction score)
same,binding signal,[11],3.47 log2 enrichment (interaction score)
same,binding signal,[13],3.57 log2 enrichment (interaction score)
same,binding signal,[2],3.51 log2 enrichment (interaction score)
same,binding signal,[19],4.13 log2 enrichment (interaction score)
same,binding signal,[10],2.93 log2 enrichment (interaction score)
same,binding signal,[20],3.75 log2 enrichment (interaction score)
same,binding signal,[3],1.37 log2 enrichment (interaction score)
GGCUAGAACUAGUGGAUCCCCCGGCGCCCGGCGGCUCGAGCCCGGGUAAGUGUAAAUCGUCUGCAUGCCGCCGGGCGCCAUGCCUGCAGGUCGACUCUAGAAAACAUG,binding signal,[7],2.67 log2 enrichment (interaction score)
